Shown is part of a subset that was picked to be rich in hits.
HIV RNase H inh-1 = HIV-1 RT RNase H inhibitors, primary screen, biochemical, fluorescence | RT-RNase H RNA/DNA duplex cleavage | inhibition, % at 10 µM | 65,000 compounds, 1.9% hits | AID 565, 2006; in the data active means inhibition above about 50%
HIV RNase H inh-2 = HIV-1 RT RNase H inhibitors, retest, confirmation, biochemical; 1,000 compounds, 39% hits; AID 651, 2007; shares compounds with HIV RNase H inh-1; inhibition, % at 10 µM; Recombinant RT RNase H, fluorescent RNA/DNA duplex cleavage; in the data active means inhibition above about 48%; inconclusive means no clear call, values can overlap the other calls
Starred values were filed as active, the others as inactive; ? = inconclusive.

SMILES	HIV RNase H inh-1	others
O=C(Cc1ccccc1)N1CCN(C/C=C/c2ccccc2)CC1	-82
C=CCn1c2ccccc2c2nnc(SCN3C(=O)c4ccccc4C3=O)nc21	-22
COc1ccc(-c2nnn(CC(=O)Nc3sc4c(c3C#N)CCCC4)n2)cc1	-7
C/C=C/Cn1c(Br)nc2c1c(=O)[nH]c(=O)n2C	-8
COc1ccc(OC)c(S(=O)(=O)NCc2ccccc2)c1	16
O=C(NC(=O)c1ccc(Cl)cc1)Nc1cc(N2CCCCC2)ncn1	75*	HIV RNase H inh-2=99*
CCn1c(SCc2ccc(C#N)cc2)nnc1-c1ccc(S(=O)(=O)N2CCCCC2)cc1	2
C=CCn1c(=O)c(C(=O)Nc2nnc(C)s2)c(O)c2ccccc21	83*	HIV RNase H inh-2=98*
CCc1nc(SCC(=O)N2CCCc3ccccc32)c2c(=O)n(C)c(=O)n(C)c2n1	1
CCN(CC)c1ccc(CC2C(=O)N(C)C(=O)N(C)C2=O)cc1	8
O=c1/c(=C/c2cccc3ccccc23)sc2ncnn12	96*	HIV RNase H inh-2=0
Cn1cc(C(=O)c2ccc(Cl)cc2)cc1-c1nc2ccccc2n1C	3
O=C(CCNS(=O)(=O)c1cccc2nonc12)NCc1cccs1	-21
c1csc(-c2csc3nc(CN4CCOCC4)nc(NCc4ccc5c(c4)OCO5)c23)c1	-42
CCOC(=O)C1C(=O)NC(SC)=C(C#N)C1c1ccccc1F (stereo not drawn)	-7
CCCCSc1nnc([C@@H](NC(=O)OC(C)(C)C)C(C)C)o1	0
Cc1noc(/C=C/N(C)C)c1S(=O)(=O)N1CCc2ccccc21	-85
COc1ccccc1N=c1oc2c(OC)cccc2cc1C(=O)NCc1ccco1	70*	HIV RNase H inh-2=72*
Cc1ccc(S(=O)(=O)/N=C(\CN2CCCCC2)N2CCOCC2)cc1	-9
O=C(Nc1nnc(CC(=O)N2CCOCC2)s1)C1COc2ccccc2O1 (stereo not drawn)	6
Cn1c(N)c(C#N)c2c(c1=S)CSC(C)(C)C2	19
CC(C)(NC(=O)N1CCCC1)c1cccc(C(C)(C)NC(=O)N2CCCC2)c1	6
CCCCn1c(=O)[nH]c(=O)c2c1nc(-c1ccncc1)n2CCOC	-24
Cc1ccccc1OCC(O)Cn1c(SC(C)C)nc2c1c(=O)[nH]c(=O)n2C (stereo not drawn)	67*	HIV RNase H inh-2=-9
Cc1cccc(-c2nc(CSCC(=O)N3CCN(Cc4ccc5c(c4)OCO5)CC3)c(C)o2)c1	-29
COC(=O)c1c(NC(=O)C2CC2)sc2c1CCCC2	-28
Brc1ccccc1-c1nnc2sc(-c3ccc4c(c3)OCCO4)nn12	-86
NC(=O)c1c(NC(=O)CN2C(=O)CCC2=O)sc2c1CCCCC2	85*	HIV RNase H inh-2=-3
CN(C)c1nc2n(c(=S)n1)CCS2	2
Cc1ccccc1C(=O)Nc1ccc(Cl)cn1	-13

Compound activity from PubChem.
